Rows were chosen to be rich in hits. Some 8.8% of all compounds tested hit in one or more screens of this group.
HTT cytoprotect – protects HTT-Q103 PC12 cells, measured by ATP; AID 1471; PC12 HTT-Q103 induced, cytoprotection, ATP luminescence, 40 h; Potency, µM (doses to about 56.4 µM), for the others: cytoprotection (ATP increase), hits mostly activators; hit rate 0.14% among 230,000; further: % of control where 0% means no effect; nearly all actives have a fitted effect of over 45% in size
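Cells were plated at 1500 per well in phenol red-free DMEM with 5% equine and 5% calf serum. Tebufenozide (100 nM final) and compounds were added, then ATPlite reagent, and luminescence was read.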
LMNA splice mod – changes lamin A minigene splicing in HeLa cells; Potency, µM (highest dose often 46.1 µM), for the others: at the highest dose ratio change, negative = inhibition, usual class: inhibitors; hit rate 0.01% among 200,000; HeLa LMNA splicing GFP/RFP minigene ratio, 48 h; AID 1487; active means well fitted inhibition curve with a large enough effect in the signal ratio, with a control signal flat, not every such curve was filed as active; inconclusive means small, poorly fitted or top-dose-only effect, or effect the other way, or a change in a side signal; the % refers to the signal ratio; further: on the % scale 0 is the no-effect control and ±100 the full control effect
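Read-out is the ratio of GFP to DsRed2 object intensity, acquired by 488 nm laser-scanning cytometry on HeLa lamin A-EGFP minigene reporter cells. Compound incubation 48 hrs at 37 °C in Opti-MEM with 2% FBS; DMSO 0.5% final.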
HTT aggregate – reduces HttQ103-GFP aggregates in PC12 cells. PC12 HttQ103-GFP aggregates, Acumen cytometry, 40 h. Potency, µM (top dose mostly 46.1 µM), for inactives: top-dose activity change, negative = inhibition, most hits filed as inhibitors. hit rate 1.1% among 220,000. AID 1688; further: on the % scale 0 is the no-effect control and ±100 the full control effect; nearly all actives have a fitted effect of over 60% in size
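Using laser scanning cytometry, GFP-positive aggregates were counted after lysis of PC12 cells induced with 100 nM tebufenozide to express HTT exon 1 Q103–GFP. Compounds were tested in titration.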
ALDH1A1 inh – blocks purified human ALDH1A1 activity; Potency, µM (doses to about 75.3 µM), for inactives: top-dose activity, negative = inhibition, hits mostly inhibitors; hit rate 7.3% among 220,000; Purified ALDH1A1, NADH fluorescence, propionaldehyde substrate; active means well fitted inhibition curve with a large enough effect, not every such curve was filed as active; inconclusive means small, poorly fitted or top-dose-only effect, or another doubt; inactive means no such curve, though single readings can be large or run the other way;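 further: plate controls were no enzyme wells and a reference inhibitor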
Target sequence (P00352 whole entry, looked up): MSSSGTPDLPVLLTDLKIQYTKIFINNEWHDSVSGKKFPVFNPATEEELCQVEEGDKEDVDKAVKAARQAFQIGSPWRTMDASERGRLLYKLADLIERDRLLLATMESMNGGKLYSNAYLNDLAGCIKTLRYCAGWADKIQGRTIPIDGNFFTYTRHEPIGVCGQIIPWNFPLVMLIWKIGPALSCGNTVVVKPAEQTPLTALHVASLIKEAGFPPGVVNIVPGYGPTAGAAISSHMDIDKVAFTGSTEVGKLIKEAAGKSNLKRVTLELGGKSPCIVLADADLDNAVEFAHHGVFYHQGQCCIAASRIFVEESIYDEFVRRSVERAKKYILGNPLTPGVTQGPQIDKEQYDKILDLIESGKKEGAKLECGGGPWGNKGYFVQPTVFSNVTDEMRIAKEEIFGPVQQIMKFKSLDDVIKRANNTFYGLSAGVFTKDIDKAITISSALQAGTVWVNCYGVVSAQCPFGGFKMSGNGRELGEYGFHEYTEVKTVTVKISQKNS
HPGD block – HPGD (human) dehydrogenase inhibition. P15428. purified HPGD, NADH fluorescence kinetic, PGE2 substrate. Potency, µM, for the others: at the highest dose activity change, negative = inhibition, most hits filed as inhibitors. hit rate 4.3% among 150,000; active means well fitted inhibition curve with a large enough effect, not every such curve was filed as active; inconclusive means small, poorly fitted or top-dose-only effect, or another doubt; inactive means no such curve, though single readings can be large or run the other way; further: on the % scale 0 is the no-effect control and ±100 the full control effect
Target sequence (P15428 whole entry, looked up): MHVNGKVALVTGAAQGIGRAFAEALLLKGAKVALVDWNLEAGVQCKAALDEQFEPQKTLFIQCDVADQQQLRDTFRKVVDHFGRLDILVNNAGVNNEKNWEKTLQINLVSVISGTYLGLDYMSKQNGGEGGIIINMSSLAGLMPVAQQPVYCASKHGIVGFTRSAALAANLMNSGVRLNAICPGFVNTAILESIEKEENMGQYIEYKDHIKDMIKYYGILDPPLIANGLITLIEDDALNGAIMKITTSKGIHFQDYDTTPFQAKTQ
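20 nM HPGD preincubated 15 min at room temperature with compound in 50 mM Tris-HCl pH 8, 0.01% Tween 20. Started with 1 mM NAD+ and 30 uM prostaglandin E2; NADH fluorescence (360/450 nm) read 5 times over 30-s intervals, last minus first.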
* hit, by the source's call; [ ] = remark or other dose. Unless noted, the call rests on the fitted dose curve; in most records, active means well fitted curve in the direction sought with a large enough effect; inconclusive means small, poorly fitted or top-dose-only effect, or another doubt; inactive means no such curve, though single readings can be large; an effect the other way counts as inactive or inconclusive. Potency means the concentration at half of the fitted maximal effect.

Results for Cc1ccc(C)c(-n2c(-c3ccc4c(c3)OCO4)n[nH]c2=S)c1 ?
HTT cytoprotect: -14%; LMNA splice mod: 9%; HTT aggregate: -10%; ALDH1A1 inh: inconclusive; HPGD block: inconclusive

Results for Cc1cc(C)cc(NS(=O)(=O)c2ccc3c(c2)CCCN3C(=O)C2CCC2)c1 ?
LMNA splice mod: -8%[46 µM]

What do the screens show for `COc1ccccc1NS(=O)(=O)c1cc(NC(=O)/C=C/c2cccs2)ccc1N1CCOCC1`?
HTT cytoprotect: -7%[10 µM]; LMNA splice mod: inconclusive; HTT aggregate: inconclusive; ALDH1A1 inh: inconclusive; HPGD block: inconclusive

How did O=C1ON=C(c2ccccc2)/C1=C/c1ccc(OS(=O)(=O)c2ccccc2)cc1 do in these assays?
HTT cytoprotect: 12%[10 µM]; LMNA splice mod: -7%; HTT aggregate: inconclusive; ALDH1A1 inh: 11µM*; HPGD block: 10µM*

How did CCOC(=O)c1ccc(N2C(=O)CC(C)(CC)CC2=O)cc1 do in these assays?
HTT cytoprotect: 16%[10 µM]; HTT aggregate: -13%[9.22 µM]

Results for CCOc1cc(/C=N/n2cnnc2)ccc1OS(=O)(=O)c1ccc(C)cc1 ?
HTT cytoprotect: -37%[1.9 µM]; LMNA splice mod: -2%[46 µM]; HTT aggregate: -2%[9.22 µM]; ALDH1A1 inh: 22µM*

Results for CCc1ccccc1NC(=O)Cn1nnc(C(=O)NCc2ccccc2Cl)c1N ?
LMNA splice mod: 6%[46 µM]

What do the screens show for `O=S(=O)(c1cccc2cccc(Cl)c12)N1CCCC1`?
HTT cytoprotect: -24%; HTT aggregate: 7%; ALDH1A1 inh: 2%

How did CC(C)c1nnc(NC(=O)CS(=O)(=O)Cc2ccccc2)s1 do in these assays?
HTT cytoprotect: 18%[10 µM]; HTT aggregate: 4%[9.22 µM]; ALDH1A1 inh: 7.9µM*

What do the screens show for `CCOc1ccccc1NC(=O)CSc1ncc(S(=O)(=O)c2ccc(C)c(C)c2)c(N)n1`?
LMNA splice mod: -14%[46 µM]

What do the screens show for `Cc1cc(Cl)ccc1NS(=O)(=O)c1c(C(=O)N2CCCCCC2)c(C)n(C)c1C`?
LMNA splice mod: -11%[46 µM]

Results for O=C(O)/C=C\C(=O)Nc1ccc2c(c1)C(=O)c1cc(F)ccc1-2 ?
HTT cytoprotect: -7%[10 µM]; ALDH1A1 inh: inconclusive; HPGD block: -4%

Results for COc1ccc(C(=O)Nc2ccc3c(c2)CCCN3S(=O)(=O)c2ccc(C)cc2)c(OC)c1 ?
LMNA splice mod: -7%[46 µM]

What do the screens show for `COc1ccc2cc3c(N)nn(C(=O)c4cccc([N+](=O)[O-])c4)c3nc2c1`?
HTT cytoprotect: 3%[10 µM]; LMNA splice mod: 0%; HTT aggregate: 3.5µM*; ALDH1A1 inh: -9%; HPGD block: -20%

What do the screens show for `COc1ccc(Cl)cc1NC(=O)c1cc(-c2ccccc2O)n[nH]1`?
LMNA splice mod: inconclusive; HTT aggregate: 3%; ALDH1A1 inh: -13%; HPGD block: 1.4µM*

What do the screens show for `Cc1cc(Cc2cc(Cc3cc(C)cc(C(C)(C)C)c3O)c(C)cc2C)c(O)c(C(C)(C)C)c1`?
HTT cytoprotect: 6%[10 µM]; ALDH1A1 inh: 2%[13.5 µM]; HPGD block: -10%

Results for COc1ccc(-c2csc(N)n2)cc1F ?
HTT cytoprotect: 13%[10 µM]; LMNA splice mod: 7%[46 µM]; HTT aggregate: 18%; ALDH1A1 inh: 11µM*

Results for COc1ccccc1NC(=S)NC(=O)CC(C)C ?
HTT cytoprotect: -26%; LMNA splice mod: 4%; HTT aggregate: 5%; ALDH1A1 inh: -11%; HPGD block: -28%

Results for CCn1c(C(=O)N2CCc3ccccc3C2)cc2sccc21 ?
HTT cytoprotect: -6%; LMNA splice mod: -5%; HTT aggregate: -17%; ALDH1A1 inh: -2%; HPGD block: 3.2µM*

What do the screens show for `COc1ccccc1N(CC(=O)Nc1cccnc1)S(=O)(=O)c1ccccc1`?
HTT cytoprotect: -21%; LMNA splice mod: 7%; HTT aggregate: -4%; ALDH1A1 inh: inconclusive; HPGD block: 14µM*

Results for C=CCn1c(SCC2CCCCO2)nc2sc(CC)cc2c1=O (stereo not given) ?
HTT cytoprotect: -29%[10 µM]; HTT aggregate: -13%[9.22 µM]

What do the screens show for `COc1ccc(CNc2ncncc2-c2cccc(NS(C)(=O)=O)c2)c(OC)c1`?
HTT cytoprotect: -44%; LMNA splice mod: 3%; ALDH1A1 inh: 9%

What do the screens show for `O=C(N1CCN(c2ccccc2)CC1)C12CC3CC(CC(C3)C1)C2`?
HTT cytoprotect: -7%[10 µM]; LMNA splice mod: inconclusive; HTT aggregate: -5%; ALDH1A1 inh: inconclusive; HPGD block: -9%

What do the screens show for `CC(Cc1ccccn1)NC(=O)CCc1nnc(C2CCCCC2)o1` (stereo not given)?
HTT cytoprotect: 24%; HTT aggregate: -9%; ALDH1A1 inh: 1%

What do the screens show for `Cc1sc2nc(CN3CCCC3)nc(Cl)c2c1C`?
HTT cytoprotect: 18%[10 µM]; LMNA splice mod: inconclusive; HTT aggregate: 13µM*; ALDH1A1 inh: inconclusive; HPGD block: -10%

Results for O=C1Nc2ccccc2/C1=N\N=C\C1=C(N2CCOCC2)C(=C\c2ccccc2)/CC1 ?
HTT cytoprotect: -11%; LMNA splice mod: 20%; HTT aggregate: 10%; ALDH1A1 inh: 10µM*; HPGD block: -7%

What do the screens show for `CC(C)Cn1cnc2c(c1=O)c1nc3ccccc3nc1n2Cc1ccc2c(c1)OCO2`?
HTT cytoprotect: -19%; LMNA splice mod: 5%; HTT aggregate: -1%; ALDH1A1 inh: 0.79µM*; HPGD block: -18%

How did O=C(NC1CCCC1)C1CCC(CNS(=O)(=O)c2cccs2)CC1 (stereo not given) do in these assays?
LMNA splice mod: -8%; HTT aggregate: 9%; ALDH1A1 inh: 22µM*; HPGD block: 22µM*

How did Cc1ccc(S(=O)(=O)Nc2ccc3c(c2)CCC3)cc1 do in these assays?
HTT cytoprotect: -14%[10 µM]; LMNA splice mod: inconclusive; HTT aggregate: 11%; ALDH1A1 inh: 11µM*; HPGD block: -18%

What do the screens show for `Oc1c(C(c2cccs2)N2CCN(c3ccccc3)CC2)ccc2cccnc12` (stereo not given)?
HTT cytoprotect: -32%; LMNA splice mod: inconclusive; HTT aggregate: 12%; ALDH1A1 inh: 2µM*; HPGD block: 1.8µM*

What do the screens show for `O=C(NC(=S)NCCC1=CCCCC1)c1cccnc1`?
HTT cytoprotect: 1%[10 µM]; LMNA splice mod: -5%[46 µM]; HTT aggregate: 12%[9.22 µM]; ALDH1A1 inh: 14µM*

How did C=C1c2cccc(O)c2C(O)=C2C(=O)[C@]3(O)C(O)=C(C(N)=O)C(=O)C(N(C)C)C3C(O)C12 (stereo not given in full) do in these assays?
ALDH1A1 inh: 7%; HPGD block: 16µM*

Results for S=c1[nH]nc(COc2ccccc2)n1/N=C/C=C/c1ccccc1 ?
HTT cytoprotect: 3%[10 µM]; LMNA splice mod: -12%; HTT aggregate: 0%; ALDH1A1 inh: -14%; HPGD block: 5µM*

What do the screens show for `O=C(Nc1ccccc1)c1cc2ccc3ccccc3c2s1`?
HTT cytoprotect: 11%[10 µM]; HTT aggregate: -28%[9.22 µM]
